RECQ1 helicase: qHTS Assay for Inhibitors of RecQ-Like Dna Helicase 1 (RECQ1). ATP-dependent DNA helicase Q1 (Homo sapiens), P46063. RECQ1 DNA unwinding, red fluorescence kinetic read. Potency, µM (doses to about 57.3 µM), for the others: at the highest dose activity, negative = inhibition, most hits filed as inhibitors. 240,000 compounds, 0.54% hits. AID 2549, 2010;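 further: plate controls were vehicle for no effect and no enzyme for full effect; nearly all actives have a fitted effect of over 30% in size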
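50 nM RECQ1T1 preincubated 15 min with compound in Tris pH 8.0 buffer with MgCl2, DTT, Tween-20 and 2.5 ug/ml poly(dI-dC); started with 200 nM TAMRA/BHQ-2 forked duplex and 2 mM ATP. Unwinding read as fluorescence (525/598 nm), two reads 2 h apart.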
WRN inhibitor: qHTS for Inhibitors of WRN Helicase. WRN helicase unwinding, fluorescent forked duplex, kinetic. Potency, µM (series often up to 114 µM), for the others: at the top dose activity change, negative = inhibition, most hits filed as inhibitors. 360,000 compounds, 0.46% hits. AID 651768, 2012; further: nearly all actives have a fitted effect of over 55% in size
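Enzyme (20 nM final) and test compound sit together 15 min at room temperature before substrate addition. Substrate is a single-forked duplex oligonucleotide (100 nM) labelled with fluorophore and quencher, with 2 mM ATP; helicase unwinding raises red fluorescence, read kinetically.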
L3MBTL1 inh: qHTS Assay for the Inhibitors of L3MBTL1; Potency, µM (series often up to 57.1 µM), for inactives: at the highest dose activity, negative = inhibition, actives largely listed as inhibitors; AlphaScreen L3MBTL1–H3K9me1 peptide binding; 230,000 compounds, 0.66% hits; further: nearly all actives have a fitted effect of over 60% in size
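Displacement of a biotinylated histone H3(1-15) peptide monomethylated at Lys9 (75 nM) from L3MBTL1 (50 nM) was measured by AlphaScreen after a 30 min room-temperature compound incubation; cefsulodin titration served as intraplate control.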
BLM helicase inh: qHTS Assay for Inhibitors of Bloom's syndrome helicase (BLM); RecQ-like DNA helicase BLM (Homo sapiens), P54132; recombinant BLM DNA unwinding, fluorescence dequenching; Potency, µM (series often up to 56.1 µM), for the others: at the highest dose activity change, negative = inhibition, most hits filed as inhibitors; 350,000 compounds, 0.2% hits; AID 2528, 2010;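 further: plate controls were vehicle for no effect and no enzyme for full effect; nearly all actives have a fitted effect of over 35% in size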
Target sequence (P54132 whole entry, looked up): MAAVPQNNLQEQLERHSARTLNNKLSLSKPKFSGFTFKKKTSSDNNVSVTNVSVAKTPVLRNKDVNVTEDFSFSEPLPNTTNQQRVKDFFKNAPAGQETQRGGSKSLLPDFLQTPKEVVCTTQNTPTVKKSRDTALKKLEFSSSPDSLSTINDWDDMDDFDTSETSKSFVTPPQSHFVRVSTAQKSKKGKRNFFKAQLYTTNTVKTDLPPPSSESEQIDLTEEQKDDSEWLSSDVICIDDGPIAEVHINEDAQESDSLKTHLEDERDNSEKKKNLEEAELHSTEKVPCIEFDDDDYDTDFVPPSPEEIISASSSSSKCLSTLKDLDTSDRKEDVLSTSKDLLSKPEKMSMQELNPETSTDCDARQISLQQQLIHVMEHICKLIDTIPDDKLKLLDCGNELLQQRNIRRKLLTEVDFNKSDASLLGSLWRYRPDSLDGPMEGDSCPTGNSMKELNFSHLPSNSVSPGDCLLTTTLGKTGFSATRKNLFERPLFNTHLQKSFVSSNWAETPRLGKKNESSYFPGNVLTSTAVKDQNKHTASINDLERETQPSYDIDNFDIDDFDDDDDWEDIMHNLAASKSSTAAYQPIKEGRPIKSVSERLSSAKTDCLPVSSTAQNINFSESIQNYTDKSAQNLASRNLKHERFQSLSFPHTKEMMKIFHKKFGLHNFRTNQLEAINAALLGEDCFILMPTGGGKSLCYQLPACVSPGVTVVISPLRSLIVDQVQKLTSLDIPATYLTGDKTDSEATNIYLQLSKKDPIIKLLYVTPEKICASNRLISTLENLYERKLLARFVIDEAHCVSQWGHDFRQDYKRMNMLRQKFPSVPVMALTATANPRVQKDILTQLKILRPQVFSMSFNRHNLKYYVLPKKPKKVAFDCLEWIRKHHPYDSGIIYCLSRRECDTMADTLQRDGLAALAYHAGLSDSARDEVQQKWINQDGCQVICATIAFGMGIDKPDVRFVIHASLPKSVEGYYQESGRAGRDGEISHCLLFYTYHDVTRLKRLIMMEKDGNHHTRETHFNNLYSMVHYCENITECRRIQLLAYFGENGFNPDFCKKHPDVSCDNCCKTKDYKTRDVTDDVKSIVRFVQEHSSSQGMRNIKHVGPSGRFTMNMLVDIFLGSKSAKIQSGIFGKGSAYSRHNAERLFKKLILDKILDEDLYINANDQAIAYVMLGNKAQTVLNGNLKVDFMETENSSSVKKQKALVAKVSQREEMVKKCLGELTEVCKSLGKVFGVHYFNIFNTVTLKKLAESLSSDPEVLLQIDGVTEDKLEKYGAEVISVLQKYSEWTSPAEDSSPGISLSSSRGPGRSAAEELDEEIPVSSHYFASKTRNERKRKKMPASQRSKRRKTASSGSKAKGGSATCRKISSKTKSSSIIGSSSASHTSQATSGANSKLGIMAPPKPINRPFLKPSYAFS
APEX1 inh: qHTS Assay for Inhibitors of the Human Apurinic/apyrimidinic Endonuclease 1 (APE1). DNA repair nuclease/redox regulator APEX1 (Homo sapiens), P27695. recombinant APE1, TAMRA/BHQ-2 abasic DNA cleavage fluorescence. Potency, µM (doses to about 65.8 µM), inactives show at the top dose activity change, negative = inhibition, hits mostly inhibitors. 350,000 compounds, 0.35% hits. AID 2517, 2012;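 further: plate controls were vehicle for no effect and reference inhibitor for full effect; nearly all actives have a fitted effect of over 55% in size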
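Activity was derived from the fluorescence gain between first and third kinetic reads (60 s intervals, ex 525/em 598 nm) after 50 nM THF-abasic TAMRA/BHQ-2 duplex was added to 0.75 nM APE1 preincubated 15 min with compound.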
The depositor's hits bear a star; i = inactive; ? = inconclusive; · = no result given; [ ] = another dose, or the depositor's remark. The list is not random: actives were taken first. Their share in the collection is about 0.92%. The call rests on the fitted dose curve; in most records, active means well fitted curve in the direction sought with a large enough effect; inconclusive means small, poorly fitted or top-dose-only effect, or another doubt; inactive means no such curve, though single readings can be large; an effect the other way counts as inactive or inconclusive. Unless noted, on the % scale 0 is the no-effect control and ±100 the full control effect; potency means the concentration at half of the fitted maximal effect.

SMILES	RECQ1 helicase	WRN inhibitor	L3MBTL1 inh	BLM helicase inh	APEX1 inh
COc1ccc2c(c1)-c1c(ssc1=S)C(C)(C)N2	i	-10.7%	20µM*	-5.3%	-8.5%
COC(=O)c1ccc2c(c1)SC1=C(CCCC1=O)N2	-29.5%	79.4µM*	-4.1%[11.4 µM]	-3.9%	-0.8%
C/C(=N\Nc1nc2ccccc2[nH]1)c1ccc(Cl)s1	31.6µM*	-20.9%	-9.3%	-12.1%	-5.9%
CCc1nn2c(=O)cc(COc3ccc(/C=C4\C(=N)N5N=C(CC(C)C)SC5=NC4=O)cc3)nc2s1	i	-15.3%[11.6 µM]	·	-22.7%	?
CN(C)CCn1nnnc1SCC1=C(C(=O)O)N2C(=O)[C@@H](NC(=O)Cc3csc(N)n3)[C@H]2SC1	·	-14.6%	28.2µM*	·	?
c1coc(CNc2nc(-c3cccs3)cs2)c1	-11.6%	-9.1%	28.2µM*	3.9%	9.4%
COc1ccc(C2NC(=S)N3C(c4ccc(OC)cc4)NC(=S)N23)cc1 (stereo unspecified)	-9.2%	89.1µM*	·	-0.3%	4.9%
Cc1ccc2onc(CC(=O)N(C)c3ccccc3)c2c1	·	·	·	-5.3%	·
CSc1nsc(/C=C/Nc2ccc(C(=O)O)cc2)c1C#N	-5.7%	-5.7%	-13.4%	28.2µM*	?
CCc1ccccc1NC(=O)CSc1nnc(-c2cc(OC)c(OC)c(OC)c2)o1	·	·	·	-3.5%	·
CC(N)(C(=O)O)c1ccc(S(=O)(=O)O)cc1 (stereo unspecified)	-8.4%	·	·	·	?
COc1ccc([C@H]2Oc3cc(O)cc(O)c3C(=O)C2[C@@H]2C(=O)c3c(O)cc(O)cc3O[C@@H]2c2ccc(OC)cc2)cc1 (stereo partly specified)	-11.0%	-6.0%	·	?	-6.1%
NC(N)=NCCC[C@H](N)C(=O)N1CCC[C@H]1C(=O)N1CCC[C@H]1C(=O)NCC(=O)N[C@@H](Cc1ccccc1)C(=O)N[C@@H](CO)C(=O)N1CCC[C@H]1C(=O)N[C@@H](Cc1ccccc1)C(=O)O	-2.4%	·	·	1.0%	-6.3%
CN(C)c1ccc(C=c2c3ccccc3n3c2cc(-c2ccc(Cl)cc2)[n+]3C)cc1	·	28.2µM*	·	·	·
Cc1cccc(NC(=O)CCn2cnnn2)c1C	·	·	·	3.8%	·
C/C=C(\C)C(=O)Nc1cccc(C2=NOC3(C2)C[C@@H](C(N)=O)N(C(=O)/C(C)=C/C)C3)c1 (stereo partly specified)	i	0.0%	·	-1.9%	1.1%
c1ccc(-c2ccccn2)nc1	-3.4%	-7.2%	-3.4%	-3.5%	-3.5%
N#C/C(=C/c1ccccc1)c1nn(CCO)c(N)c1C#N	-3.2%	-5.3%	-2.1%	-6.7%	-2.6%
CC(C)Oc1ccc(C2C(C#N)=C(N)Oc3c2oc(CO)cc3=O)cc1 (stereo unspecified)	-0.7%	1.7%	·	-4.3%	-5.9%
O=[N+]([O-])c1ccc(Nc2nc(NC3CCCCC3)nc(N3CCCC3)n2)cc1	-8.2%	2.6%	·	28.2µM*	0.0%
CC/C(=N\Nc1ccccc1[N+](=O)[O-])c1ccc(O)cc1	?	-6.9%	25.1µM*	3.6%	-6.5%
Nc1ccccc1S(=O)(=O)Nc1cccc2cccnc12	-2.8%	·	·	-8.9%	?
Cc1ccc(CNc2ccc(O)cc2)cc1	-11.5%	?	25.1µM*	25.1µM*	-9.1%
Cc1cc(/C=N/n2c(COc3ccccc3)nc3ccccc3c2=O)c(O)c([N+](=O)[O-])c1	-3.6%	?	5.62µM*	-9.5%	-3.6%
CCOc1ccc(N=Nc2cc(C(C)C)ccc2O)cc1	-7.7%	-2.4%	28.2µM*	0.1%	0.3%
SMILES	RECQ1 helicase	WRN inhibitor	L3MBTL1 inh	BLM helicase inh	APEX1 inh
COc1ccc(C(=O)Nc2ccccc2C(=O)Nc2cccnc2)cc1	·	-3.6%	·	-0.3%	19.3%[12.4 µM]
Cc1cccc(NC(=O)c2ccccc2O)c1C	-13.9%	-9.7%	-0.1%	-0.2%	0.3%
COCCN1C(=O)/C(=C/c2ccc(N3CCCC3)cc2C)SC1=S	-10.8%	79.4µM*	-24.5%	-7.5%	-4.1%
COc1cccc(/C=C2/CN(C)CC3=C2OC(N)=C(C#N)C3c2cccc(OC)c2)c1 (stereo unspecified)	-5.0%	79.4µM*	-6.8%	-7.0%	-5.4%
Cc1ccc(C)c(S(=O)(=O)Nc2ccc3oc(C)c(C(=O)O)c3c2)c1	·	56.2µM*	·	-4.7%	13.4µM*
Oc1cccc(C=NCc2ccccc2)c1O	-23.0%	39.8µM*	·	-17.1%	?
Cc1coc2c(C)c3oc(=O)c(CCC(=O)N[C@@H](C)C(=O)N[C@@H](Cc4ccccc4)C(=O)O)c(C)c3cc12	·	-18.2%	·	-5.6%	13.4µM*
COc1cc(/C=N/N2C(C)CCCC2C)cc(Br)c1O (stereo unspecified)	-15.1%	5.4%	0.0%	0.5%	-1.3%
O=C(O)C(Cc1ccccc1)N1C(=O)/C(=C/c2ccccc2)SC1=S (stereo unspecified)	8.8%	1.1%	-28.3%	-0.4%	-1.8%
COc1ccc(CNc2nc(NCc3ccc(OC)cc3)c3ncn(C4CCCCC4)c3n2)cc1	-25.8%	·	·	-5.7%	-9.7%
O=Nc1c(-c2c(O)[nH]c3cc(Br)ccc23)[nH]c2ccccc12	28.2µM*	-14.0%	·	-16.0%	-10.5%
COc1cc(CCC(O)CC(=O)CCc2ccccc2)ccc1O (stereo unspecified)	-10.3%	-0.2%[11.6 µM]	-2.6%	-14.7%	14.1µM*
Cc1cc2c(cc1C)C(=O)C(=O)N2	·	-14.7%	·	·	·
N#C/C(=C\c1cc(Br)c(O)c(Br)c1)c1nc2ccccc2c(=O)[nH]1	·	·	·	12.6µM*	·
Cc1ccc(S(=O)(=O)/N=C2/NC(=O)/C(=C\c3ccccc3)S2)cc1	·	?	-7.2%	·	46.0%
Cc1ccc(NC2=C/C(=N/S(=O)(=O)c3cccs3)c3ccccc3C2=O)cc1	i	2.9%	?	-10.3%	-4.1%
O=c1c2c([N+](=O)[O-])cc([N+](=O)[O-])cc2sn1-c1ccc(Br)cc1	-0.2%	79.4µM*	-18.1%	-1.9%	-2.7%
COc1cc(N(C)C)ccc1C=c1c2ccccc2n2c1cc(-c1ccccc1)[n+]2C	·	20µM*	·	·	·
CC1=NN(c2ccc(C(=O)O)c(N)c2)C(=O)C1	-24.2%	-17.4%[57.1 µM]	·	38.7%	2µM*
C/C=C(\C=C\[C@@H](C)C/C=C/CC/C=C/C=C\C[C@@H](OC)/C(C)=C\C=C(C)C)CC(=O)O	i	·	·	-11.5%	-3.7%

Source: PubChem
